Experimental data from article PMC5540273 (PLoS ONE, 2017).

Tests used:
JNK3 = test system: T1, JNK3
T1 construct: gene MAPK10

LZK = test system: T2, LZK
T2 construct: gene MAP3K13

MEK1 = test system: T3, MEK1
T3 construct: gene MAP2K1

MEK2 = test system: T4, MEK2
T4 construct: gene MAP2K2

MEK6 = test system: T5, MEK6
T5 construct: gene MAP2K6

MINK = test system: T6, MINK
T6 construct: gene MINK1

MLK1 = test system: T7, MLK1
T7 construct: gene MAP3K9
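Also: kd values determined as follow-up on hits from a single-replicate KINOMEscan panel screen.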

## COC(=O)c1c(-c2ccccc2)c2cc(OC)ccc2c(=O)n1Cc1ccccc1
JNK3
  Kd: 0.11 µM

## Cn1ccc2ncnc(Oc3cccc(C(=O)Nc4ccccc4)c3)c21
LIMK1
  Kd: > 10 µM

## COc1ccc(C2=C(Nc3cccc(C(=O)O)c3)C(=O)NC2=O)cc1 [SB-390765]
LIMK1
  Kd: > 10 µM

## O=c1cc(N2CCOCC2)nc2n(Cc3cccc(Cl)c3Cl)ccn12 [GSK2286295]
LYN
  Kd: > 10 µM

## O=C(Nc1n[nH]c2cc(-c3cccc(F)c3F)ccc12)C1CC1 [SB-733894]
LZK
  Kd: > 10 µM

## COc1cccc(-c2cc(-c3c[nH]nc3-c3ccccn3)ccn2)c1 [GW680338]
MAK
  Kd: > 10 µM

## Cc1cc(-c2ccc3c(c2)CC[C@@H](N[C@@H](C)c2ccccc2)C3)cnc1N.Cl [GW412617]
MAP4K2
  Kd: 0.043 µM

## COc1cccc(NC(=O)NC2CCN(c3ccnc(Nc4ccc(F)cc4)n3)C2)c1 (stereo not drawn) [GSK1379721]
MAP4K4
  Kd: > 10 µM
MAP4K5
  Kd: > 10 µM

## COc1ccccc1CNC(=O)c1cc(C(=O)c2ccccc2C)c[nH]1 [GSK364507]
MARK1
  Kd: > 10 µM

## Cc1ccc(NC(=O)Nc2cccc(Cl)c2)cc1-c1ccc(C(=O)Nc2ccncc2)cc1 [GSK1398468]
MEK1
  Kd: > 10 µM

## Cc1cccc(-c2nc(Nc3cccc(C(N)=O)c3)c3ccccc3n2)n1 [GW876019]
MEK1
  Kd: > 10 µM

## Fc1cc(Cl)ccc1Nc1ccnc2cc(-c3ccc(CN4CCCCC4)o3)ccc12 [GW560116]
MEK2
  Kd: > 10 µM

## CCCc1ccc(S(=O)(=O)NC2CCN(c3ccnc(Nc4ccc(F)cc4)n3)C2)cc1 (stereo not drawn) [GSK1379715]
MEK6
  Kd: > 10 µM

## CCn1c(-c2ccccn2)nc2cnccc21 [SB-736398]
MEK6
  Kd: > 10 µM

## Cc1ccc(-c2cc(-c3c[nH]nc3-c3ccccn3)ccn2)cc1 [GW684088]
MINK
  Kd: 0.061 µM

## Cc1ccc(NC(=O)Nc2cc(C(C)(C)C)nn2-c2ccccc2)cc1 [GSK1014915]
MKNK2
  Kd: 0.37 µM

## NC(=O)c1nnc2ccccc2c1N
MLK1
  Kd: > 10 µM
